“And” between values parts separate entries of the source, which are not always exact repeats. Equal values may be shown once. Inconclusive results are not listed. Entries that show only a call come without a potency. The source holds several records for some structures; these can differ, active in one and inactive in another. The source made the active and inactive calls. Calls follow the shape of the dose curve; as a rule, active = well fitted cell-killing curve with a large enough effect in the repeat runs; inconclusive = weak or mixed curves, or effect the other way; inactive = flat fitted curve, though single readings scatter.
Test: qHTS RealTime-Glo MT Cell Viability Assay in HEK293 cells - 32 hour (AID 1224868); also: nearly all actives have a fitted effect of over 50% in size; as to activity change, negative = cytotoxic: top concentration of the series differs between compounds
Conditions: RealTime-Glo luminescence; series mostly up to 76.8 µM; activity change, negative = cytotoxic: at the top concentration
Source text: National Center for Advancing Translational Sciences [NCATS]
NIH Chemical Genomics Center [NCGC]
U.S. Environmental Protection Agency [EPA]
National Institutes of Environmental Health Sciences [NIEHS]
National Toxicology Program [NTP]
U.S. Food and Drug Administration [FDA]
Measure of cell viability is critical in the cell-base assay. Analysis of cell viability is necessary for the characterization of cell responses to cytotoxic drugs and environmental stress. A RealTime-Glo MT Cell Viability Assay to monitor cell viability in real time of continues cell culture during 40 hours of compound treatment was used to screen Tox21 10K library compounds in Hek293 cells. The RealTime-Glo MT Cell Viability Assay is a nonlytic, homogeneous, bioluminescent method to measure cell viability in real time using a simple, plate-based method. The assay involves adding NanoLuc luciferase and a cell-permeant prosubstrate to cells in culture. Viable cells reduce the proprietary prosubstrate to generate a substrate for NanoLuc luciferase. This substrate diffuses from cells into the surrounding culture medium, where it is rapidly used by the NanoLuc Enzyme to produce a luminescent signal. The signal correlates with the number of viable cells, making the assay well suited for cytotoxicity studies.
Tox21 Assay Protocol Summary:
The mixture of Hek293 cell suspension and reagents were dispensed at 600cells/6 ul/well in 1536-well tissue culture treated black solid bottom plates using a Multidrop dispenser. After the assay plates were incubated at a 37 C/5% CO2 incubator for 5 hours, 23 nL of compounds dissolved in DMSO, positive and negative controls was transferred to the assay plate by a pintool work station. The plates were incubated at 37 C for 40 hours. The luminescence intensity were measured at 0h, 8h, 16h, 24h, 32h and 40h time points using ViewLux plate reader during compound treatment.
For `CC(C)C(=O)Nc1ccc([N+](=O)[O-])c(C(F)(F)F)c1`, the Potency was 12.6 µM (active) and 19.5 µM (active) and 9.52 µM (active).
For `CN1CCc2cccc3c2[C@H]1Cc1ccc(O)c(O)c1-3`, the Potency was 15.7 µM (active) and 8.17 µM (active) and 23.9 µM (active).
With `NC(=O)n1c(O)c(C(=O)c2cccs2)c2cc(Cl)ccc21` the “activity change, negative = cytotoxic” value was -2.44% [at 35.3 µM] (inactive).
For `CCCCC1(COC(=O)CCC(=O)O)C(=O)N(c2ccccc2)N(c2ccccc2)C1=O`, the Potency was “inactive”.
For `CC(=O)CCC(=O)O`, the Potency was “inactive”.
With `CCOc1ccc(NC(C)=O)cc1` the Potency was “inactive and 24.5 µM (active)”.
For `C1=CC2C3C=CC(C3)C2C1` (stereo not given), the “activity change, negative = cytotoxic” value was 6.08% (inactive).
With `O=c1[nH]cc(F)c(=O)[nH]1` the Potency was “inactive”.
For `CC/C(=C(\c1ccccc1)c1ccc(OCCN(C)C)cc1)c1ccccc1`, the Potency was 22.1 µM (active) [middle of 5 runs].
With `CN(C)CCOC(C)(c1ccccc1)c1ccccn1` (stereo not given) the Potency was “inactive”.
In the case of `C=CCc1ccc(O)c(OC)c1`, the Potency is reported as “inactive”.
For `CCCCOC(=O)c1ccc(O)cc1`, the Potency was 24.8 µM (active).
For `Oc1ccccc1`, the Potency was “inactive”.
In the case of `F[B-](F)(F)F`, the Potency is reported as “inactive”.
For `CCCCNC(=O)NS(=O)(=O)c1ccc(C)cc1`, the Potency was “inactive”.
With `COc1ccc(C(Cl)=C(c2ccc(OC)cc2)c2ccc(OC)cc2)cc1` the Potency was “inactive”.
With `O=CC(=O)c1ccccc1` the “activity change, negative = cytotoxic” value was 13.4% (inactive).
For `Nc1c(N=Nc2ccc(-c3ccc(N=Nc4cc(S(=O)(=O)O)c5ccccc5c4N)cc3)cc2)cc(S(=O)(=O)O)c2ccccc12`, the Potency was 38.9 µM (active).
In the case of `CCCC[P+](CCCC)(CCCC)CCCC`, the Potency is reported as 19.4 µM (active) and 15.8 µM (active) and 3.89 µM (active).
For `NS(=O)(=O)c1cc2c(cc1Cl)NCNS2(=O)=O`, the Potency was “inactive”.
With `Cc1c(C(=O)O)c(O)cc2c1C(=O)c1c(O)c([C@@H]3O[C@H](CO)[C@@H](O)[C@H](O)[C@H]3O)c(O)c(O)c1C2=O` the Potency was “inactive”.
With `COc1ccc2cc(S(=O)(=O)N[C@H](CC(=O)N[C@H](Cc3ccc(CN4[C@H](C)CCC[C@@H]4C)cc3)C(=O)N(C)C(C)C)c3ccc4c(c3)OCO4)ccc2c1` the Potency was 26.1 µM (active).
In the case of `Cc1cccc(C)c1`, the Potency is reported as “inactive”.
In the case of `CC(C)c1c(C(=O)Nc2ccccc2)c(-c2ccccc2)c(-c2ccc(F)cc2)n1CC[C@@H](O)C[C@@H](O)CC(=O)O`, the Potency is reported as “inactive”.
With `CC(=O)Nc1c(I)c(NC(C)=O)c(I)c(C(=O)O)c1I` the Potency was “inactive”.
With `CN1[C@@H]2CC(OC(=O)[C@H](CO)c3ccccc3)C[C@H]1[C@@H]1O[C@@H]12` (stereo not given in full) the Potency was “inactive”.
With `Nc1ccc2c(c1)CN1C(=O)c3ccccc3C1=N2` the Potency was 4.65 µM (active).
With `CC(=O)C(=O)O` the Potency was “inactive”.
With `O=C(O)CC(O)C(=O)O` (stereo not given) the Potency was “inactive”.
In the case of `CCCc1cc(=O)[nH]c(=S)[nH]1`, the Potency is reported as “inactive”.
For `CCc1nc(N)nc(N)c1-c1ccc(Cl)cc1`, the Potency was 3.52 µM (active) and 12.3 µM (active).
In the case of `NC1CCCCC1`, the Potency is reported as “inactive”.
In the case of `CS(=O)(=O)OCCCCOS(C)(=O)=O`, the Potency is reported as “inactive”.
With `C1CCC(C(CC2CCCCN2)C2CCCCC2)CC1` (stereo not given) the Potency was 10.7 µM (active).
In the case of `COc1ccc2c(c1)c(CC(=O)O)c(C)n2C(=O)c1ccc(Cl)cc1`, the Potency is reported as “inactive”.
With `Cc1ccc(S(=O)(=O)O)cc1` the Potency was “inactive”.
In the case of `CCN(CC)C(=O)c1cccc(C)c1`, the Potency is reported as “inactive”.
In the case of `CN(C)C(=S)SC(=S)N(C)C`, the Potency is reported as 1.78 µM (active) and 1.55 µM (active) and 6.74 µM (active).
For `Cn1c(=O)c2c(ncn2C)n(C)c1=O`, the Potency was “inactive”.
In the case of `Cc1ncc([N+](=O)[O-])n1C`, the Potency is reported as “inactive”.

From PubChem BioAssay (Tox21)
Potency is read from the fitted curve at half-maximal effect.
